IL1B secr inh: inhibitors of inflammasome signaling (IL-1 beta secretion) | activity change, % at 57.5 µM | actives 4.7% (n = 360,000) | THP-1 LPS/ATP IL-1B secretion, AlphaLISA, 16 h; stronger effect = lower value | AID 743279; in the data active means activity change below about -50%; inconclusive means mostly about -30% to -49%; further: on the % scale 0 is the no-effect control and ±100 the full control effect
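THP-1 cells pretreated 1 hr with compounds (up to 57.5 uM final), then stimulated with LPS (250 ng/mL final) plus ATP (1.25 mM final); secreted IL-1B measured by AlphaLISA after 16 hr, decreased signal indicating inhibition.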
KB-3-1 tox: KB-3-1 parental cell cytotoxicity; Potency, µM (top dose mostly 46.1 µM), usual class: cytotoxic; actives 1.4% (n = 400,000); KB-3-1 viability, CellTiter-Glo ATP luminescence, 72 h; further: potency means the concentration at half of the fitted maximal effect; on the % scale 0 is the no-effect control and ±100 the full control effect; nearly all actives have a fitted effect of over 60% in size
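Cytotoxicity in the drug-sensitive parental line KB-3-1 was scored as loss of CellTiter-Glo luminescence following 72 h incubation with compound. Values come from curve fitting of normalized concentration-response data.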
KB-V1 MDR tox: kills drug-selected multidrug resistant KB-V1 cells. KB-V1 MDR cells viability, CellTiter-Glo, 72 h. Potency, µM (top dose mostly 46.1 µM), actives largely listed as cytotoxic. actives 3.4% (n = 400,000); further: potency means the concentration at half of the fitted maximal effect; on the % scale 0 is the no-effect control and ±100 the full control effect; nearly all actives have a fitted effect of over 60% in size
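Following 72 h at 37 degrees C with compound, KB-V1 cell viability was read by CellTiter-Glo luminescence, medium being phenol-red-free DMEM plus 10% FBS; concentration-response parameters came from normalized, curve-fitted qHTS data.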
MCF10A rereplic: induces DNA re-replication in MCF 10a normal breast cells. Potency, µM (top dose mostly 46.1 µM), for inactives: at the highest dose activity, positive = re-replication, hits mostly activators. actives 2.9% (n = 350,000). MCF 10A DNA re-replication, Hoechst nuclear intensity, 48 h; further: potency means the concentration at half of the fitted maximal effect; % of control where 0% means no effect; nearly all actives have a fitted effect of over 50% in size
SW480 rerep: DNA re-replication induction in SW480 cells. SW480 DNA re-replication, Hoechst DNA content imaging, 48 h. Potency, µM (doses to about 46.1 µM), for the others: at the highest dose re-replication activation, usual class: activators. actives 1.8% (n = 340,000). AID 624297; further: potency means the concentration at half of the fitted maximal effect; % of control where 0% means no effect; nearly all actives have a fitted effect of over 55% in size
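Quantitative HTS format with DMSO vehicle controls; 48 hr drug incubation at 37 C, then 40 min Hoechst staining and scanning imager measurement at 405 nm excitation.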
Active calls of the source: *; i = inactive; ? = inconclusive; . = not tested or not shown; [ ] = remark or other dose. Shown are actives, neighbours in structure and some others; about 9.9% of the full set was active somewhere. Unless noted, the call rests on the fitted dose curve; in most records, active means well fitted curve in the direction sought with a large enough effect; inconclusive means small, poorly fitted or top-dose-only effect, or another doubt; inactive means no such curve, though single readings can be large; an effect the other way counts as inactive or inconclusive.

SMILES	IL1B secr inh	KB-3-1 tox	KB-V1 MDR tox	MCF10A rereplic	SW480 rerep
COc1ccc(C(CNC(=O)c2cc(SC)ccc2Cl)N(C)C)cc1 (centres undefined)	?	i	i	3.1%	0.5%
O=C(NC(=S)N(CCO)Cc1ccccc1)c1ccc(F)cc1Cl	-1.8	i	i	-0.7%	3.6%
O=C1CC(C(=O)Nc2ccccc2)C2(CCCCC2)O1 (centres undefined)	0.0	i	i	-9.6%	-6.1%
Cc1c2c(n3c(nc4ccccc43)c1C#N)N(CCN(C)C)CC2	-22.6	i	i	16.4µM*	9.2µM*
COc1cc(C(=O)Nc2ccc(S(=O)(=O)Nc3nccc(C)n3)cc2)c([N+](=O)[O-])cc1OC	-2.8	i	i	-0.5%	8.7%
COc1ccc(CN2CCCC(CO)(Cc3ccc(F)cc3)C2)cc1C (centres undefined)	-60.9*	i	i	?	-3.6%
O=C(CN1CCN(c2ccc(F)cc2)CC1)Nc1nccs1	19.9	i	i	2.3%	?
Cc1ccc(-n2[nH]c(C)c(C=Nc3ccc4[nH]c(=O)[nH]c4c3)c2=O)cc1	-27.8	20.6µM*	?	?	?
COCCCNC(=O)C1CCCN(C(=O)c2cnn(-c3ccc(F)cc3)c2-n2cccc2)C1 (centres undefined)	.	i	i	.	.
COc1ccc(NC(=O)C2CC(=O)N/C(=N/N=C/c3ccccc3)S2)cc1 (centres undefined)	1.0	i	i	3.6%	4.3%
Cn1nc(-c2ccncc2)nc2c(=O)n(C)c(=O)nc1-2	.	1.84µM*	?	.	.
COc1ccc(-c2nn3c(=O)cc(CN4CCN(C(=O)c5ccc(C(C)(C)C)cc5)CC4)nc3s2)cc1	.	i	i	.	.
CCN(C(=O)Cn1ncc2c(=O)oc3ccc(C)cc3c21)c1cc(OC)ccc1OC	.	i	i	.	.
COc1ccccc1COC(=O)Nc1c(C)nn(C)c1Cl	-1.1	i	23.1µM*	8.6%	-4.1%
CCOC(=O)c1c(C)oc2ccc(N(C(=O)c3ccncc3)S(=O)(=O)c3ccc(F)cc3)cc12	.	i	?	.	.
CC(OC(=O)c1cccc(N(C)C)c1)C(=O)N1CCc2ccccc2C1 (centres undefined)	5.4	i	8.2µM*	12.0%	-1.2%
Cc1ccc2nnnc(-c3ccccc3)c2c1	6.0	i	i	?	?
Nc1sc(Cc2ccccc2)cc1C(=O)c1c(-c2ccccc2)[nH]c2ccccc12	-11.6	5.8µM*	13µM*	.	.
CCOC(=O)c1cccc(NC(=O)CCc2c(C)nn(-c3ccc(N4CCOCC4)nn3)c2C)c1	.	i	i	.	.
COc1cc(/C=C/c2ccc3cccc(O)c3n2)ccc1O	?	?	i	11.6µM*	23.8%
O=C(COc1ccccc1C(=O)Nc1cccc(F)c1)Nc1ccc(Br)cc1	.	?	i	.	.
COc1cc(CNCc2ccccn2)ccc1OCc1cccc(Cl)c1	-79.6*	i	i	13µM*	?
Oc1ccc(Br)cc1/C=N/n1cnc2ccccc21	26.0	i	14.6µM*	?	1.6%
CN1CCN(c2nc(-c3ccc(Cl)cc3)nc3ccccc23)CC1	-89.1*	i	i	0.5%	-0.3%
CC(C)c1ccc(/C=C/C(=O)N2CCCCCC2)cc1	0.0	i	i	23.1µM*	-1.3%
SMILES	IL1B secr inh	KB-3-1 tox	KB-V1 MDR tox	MCF10A rereplic	SW480 rerep
COc1ccc(NC(=O)C2CCCN(S(=O)(=O)c3ccc(Br)s3)C2)cc1 (centres undefined)	.	i	i	.	.
O=C1S/C(=C/c2ccc(N3CCOCC3)o2)C(=O)N1Cc1ccc(F)cc1	-22.1	i	i	9.7%	5.8%
O=C(CCc1ccccc1)Nc1ccc(F)c([N+](=O)[O-])c1	-94.3*	i	i	-8.0%	-25.7%
Cc1ccc2c(c1)sc(-c1ccc(N(C)C)cc1)[n+]2C	?	1.84µM*	i	11.6µM*	13µM*
CC1CCCN(CCCNC(=O)c2ccc3c(c2)N(Cc2cccc(Cl)c2)C(=O)c2ccccc2S3=O)C1 (centres undefined)	?	i	i	.	.
CC1(c2ccc(Cl)cc2)NC(=O)N(CN2CCOCC2)C1=O (centres undefined)	0.3	i	i	-6.7%	-8.3%
COc1cc(/C=C/C(=O)c2c(O)ccc3c(C)cc(=O)oc23)ccc1O	-79.7*	?	?	16.1%	4.0%
CCOc1ccc(NC(=O)c2ccc(Cn3nc(C)cc3C)o2)cc1	-13.7	i	i	-2.6%	-0.6%
Cc1ccc(OCCOC(=O)c2c(-c3ccccc3)noc2C)cc1	2.4	i	?	?	98.6%
C=CCN1C(=O)/C(=C\c2ccc(Oc3nc(N4CCOCC4)nc(N4CCOCC4)n3)c(OC)c2)SC1=S	29.8	i	i	?	15.9%
O=C(Nc1cnn(C23CC4CC(CC(C4)C2)C3)c1)c1cnn2c(C(F)(F)F)cc(-c3ccco3)nc12	-79.6*	i	8.2µM*	-14.6%	-15.0%
COc1ccc(NC(=O)c2cc(C)n(Cc3cccs3)c2C)cc1	.	?	i	?	?
CCn1nc(C)c(C(=O)Nc2cc(Oc3ccc(Cl)cc3)cc([N+](=O)[O-])c2)c1C	17.2	i	?	8.2µM*	?
FC(F)Oc1ccc(-c2csc(NNC3=NCCCCC3)n2)cc1	-93.2*	i	i	?	6.0%
CCC(C(=O)NCCc1ccc(OC)cc1OC)n1nc(C)n2c(cc3occc32)c1=O (centres undefined)	?	?	?	-0.5%	1.3%
COc1cc(OC)c(/C=N/n2c(C)nnc2C)c(OC)c1	0.0	i	i	25.9µM*	-120.0%
Cc1c(/C=N\NC(=O)c2csc3ccccc23)cnn1C	13.9	?	?	?	20.6µM*
CN(c1nc(-c2ccc(Br)cc2)cs1)C1CCS(=O)(=O)C1 (centres undefined)	-76.8*	i	i	21.9%	-4.0%
O=C(CC(c1ccccc1)c1ccccc1O)NCCc1ccccc1 (centres undefined)	-51.2*	i	i	6.9%	-1.7%
CN1CCN(S(=O)(=O)c2ccc3c(c2)oc(=O)n3C)CC1	11.5	i	i	10.7%	3.0%
CCOC(=O)Cn1nc(N2CCN(c3ccc(F)cc3)CC2)ccc1=O	.	i	i	.	.
CC(C)CC(=O)N1CCN(c2ccc(NC(=O)c3ccco3)cc2)CC1	-10.2	i	i	2.5%	-19.3%
Cn1c(-c2ccccc2)c(C#Cc2ccc(N)cc2)c2ccccc21	-4.0	i	i	11.6µM*	9.2µM*
Cc1c(Cc2ccccc2)sc(NC(=O)c2ccco2)c1C(N)=O	-21.1	i	?	14.6µM*	1.1%
COc1nc(-c2ccccc2)ccc1-c1noc(C)n1	6.1	i	?	13µM*	-0.5%

From PubChem
